Reference: PubChem BioAssay (NCI)
The panel holds about 79,000 compounds, 15% with a hit somewhere; the sample as a whole holds those more often. Active and inactive are the calls of the source. Rule as the data show it: active = growth inhibition above about 70%; inactive = the rest.

Assays:
[1] = NCI Yeast Anticancer Drug Screen. Data for the rad50 strain (AID 155);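 also: 0% = growth of vehicle-only cultures of the same strain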; conditions: S. cerevisiae rad50 strain growth inhibition; at 50.0 µM; active compounds read high
Summary of the method: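 Compounds were tested on a yeast strain with an engineered DNA damage repair alteration; the reported value is growth inhibition normalised to vehicle treatment.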

[2] = NCI Yeast Anticancer Drug Screen. Data for the mec2-1 strain (AID 157); conditions: S. cerevisiae mec2-1 strain, at 50.0 µM, active compounds read high
Summary of the method: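 Compounds were applied to mec2-1 yeast cells. Their growth was then compared with that of vehicle-treated cultures to give growth inhibition.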

[3] = NCI Yeast Anticancer Drug Screen. Data for the sgs1 mgt1 strain (AID 161);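 also: 0% = growth of cultures given vehicle only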; conditions: S. cerevisiae sgs1 mgt1 strain, at 50.0 µM, active compounds read high
Summary of the method: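 Percent growth inhibition was derived by comparing compound-exposed mutant yeast with vehicle-exposed cultures. The strain carries alterations in DNA damage repair.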

[4] = NCI Yeast Anticancer Drug Screen. Data for the cln2 rad14 strain (AID 165);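 also: 0% = growth equal to vehicle treated cultures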; conditions: S. cerevisiae cln2 rad14 strain, at 50.0 µM, active compounds read high
Summary of the method: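 Strain: cln2 rad14 yeast, altered in cell cycle control and DNA damage repair. Read-out: growth inhibition vs vehicle.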

[5] = NCI Yeast Anticancer Drug Screen. Data for the bub3 strain (AID 167); conditions: S. cerevisiae bub3 mutant strain, at 50.0 µM, active compounds read high
Summary of the method: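 Growth of a checkpoint-deficient yeast mutant is measured after compound exposure. Values represent inhibition relative to vehicle.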

[6] = NCI Yeast Anticancer Drug Screen. Data for the mlh1 rad18 strain (AID 175); conditions: S. cerevisiae mlh1 rad18 strain growth inhibition; at 50.0 µM; active compounds read high
Summary of the method: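 A repair-deficient yeast strain is exposed to test compound, and growth is scored relative to vehicle-treated controls.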

Measured: growth inhibition

CN(C)c1ncnc2c1ncn2C1OC(CO)C(N)C1O (stereo not given)
inactive: [1] 19.2% | [2] 3% | [3] 26.1% | [4] 0.55% | [5] 28.5% | [6] 20.6%

Cn1nnc(/N=C/c2ccccc2)n1
inactive: [1] 5.85% | [2] -8.1% | [3] -6.25% | [4] -19.1% | [5] 4.75% | [6] 11.4%

CC1(C)N=C(/C(Cl)=[N+](/[O-])C(=O)c2ccc(Cl)cc2)C(C)(C)N1O
inactive: [1] -21.1% | [2] -26.9% | [3] -24.1% | [4] -7.3% | [5] -38.6% | [6] -8.4%

CC(C)(C)CC(C)(C)N(CSc1ccc2ccccc2c1)CSc1ccc2ccccc2c1
inactive: [1] 20.9% | [2] 4.55% | [3] 21.1% | [4] 13.6% | [5] -0.45% | [6] 17.6%

CC(C)(C)c1ccc2c(c1)C(O)(C#Cc1ccccc1)c1ccccc1C2(O)C#Cc1ccccc1 (stereo not given)
inactive: [1] 11.6% | [2] -7.5% | [3] 1.5% | [4] 9.35% | [5] 0.05% | [6] 14.1%

CCCCCCC(=O)CC1(C(=O)OC)NC(=S)NC(=O)C1C#N (stereo not given)
inactive: [1] 18.1% | [2] 6.85% | [3] -1.55% | [4] -0.75% | [5] -9.55% | [6] 15.8%

CC(C)(c1ccccc1)C(C)(C)c1nc(-c2ccccc2)cc(-c2ccccc2)n1
inactive: [1] -23.4% | [2] 4.95% | [3] -4.65% | [4] -95% | [5] -0.95% | [6] -11.8%

Cc1cc(C)c2ccc(NN=O)nc2n1
inactive: [1] 11.4% | [2] 9.75% | [3] 18.9% | [4] 19.1% | [5] 13.2% | [6] 25.7%

Cn1c(=O)cc2[nH]c3ccccc3n2c1=O
inactive: [1] 9.5% | [2] 22.4% | [3] -10% | [4] -5.7% | [5] 4.6% | [6] -19.7%

Cc1c(Cl)ccc([N+](=O)[O-])c1Cl
inactive: [1] 10.7% | [2] -6.85% | [3] -3.35% | [4] 18.3% | [5] 14.8% | [6] 29.4%

O=C(c1ccc([N+](=O)[O-])cc1)c1cc2ccccc2oc1=O
inactive: [1] -12.1% | [2] -8.5% | [3] -9.85% | [4] -73% | [5] -18.4% | [6] -9%

CN(C)c1ccc(C=C(C(=O)c2ccccc2)C(=O)c2ccccc2)cc1
inactive: [1] 9.45% | [2] 1.9% | [3] 0.75% | [4] 8.6% | [5] 20.1% | [6] 37%

O=C(O)C1C2C3CCC(C3)C12 (stereo not given)
inactive: [1] 2.7% | [2] 16.4% | [3] 8.2% | [4] 34.6% | [5] -4.9% | [6] 1.95%

Clc1cccc(NCNC2Nc3ccccc3N2)c1
inactive: [1] 39% | [2] 20% | [3] 6.6% | [4] -14.3% | [5] 18.1% | [6] 27.9%

CCOC(=O)c1[nH]cc(C)c1-c1c[nH]c2ccccc12
inactive: [1] 31% | [2] 27.6% | [3] 20.4% | [4] 19.7% | [5] -4.05% | [6] 41.2%

Cn1c(-c2ccc(/C=N/N=C(N)N)cc2)c[n+]2ccccc12
inactive: [1] 8.85% | [2] 4.3% | [3] 4% | [4] 0.8% | [5] -3.85% | [6] 32.5%

CCOc1ccc(/C=C2/C(=O)N(/C=C3/C(=O)Oc4ccccc4C3=O)C(=NC(C)=O)N2C)cc1
inactive: [1] 8.75% | [2] -13% | [3] -10.8% | [4] 12.7% | [5] -1.85% | [6] 2.35%

CN(C)Cc1cc(C(C)(C)C)ccc1-c1ccc(C(C)(C)C)cc1CN(C)C
inactive: [1] -42.4% | [2] -17.6% | [3] -39.5% | [4] 12.6% | [5] -31.2% | [6] -30.9%

COC1OC(COS(=O)(=O)c2ccc(C)cc2)C2OC(C)(C)OC2C1OS(=O)(=O)c1ccc(C)cc1 (stereo not given)
inactive: [1] 54.9% | [2] 16.8% | [3] -4.4% | [5] 3.85% | [6] 7.1%
active: [4] 84.2%

O=C(NC1CCC(CC2CCCCC2)CC1)c1ccccc1 (stereo not given)
inactive: [1] -14.7% | [2] 0.7% | [3] -7.65% | [4] 21.2% | [5] 10.8% | [6] 19.2%

Cc1cc(C(=O)C=[N+]=[N-])c(CN2C(=O)c3ccccc3C2=O)c(=O)n1C
inactive: [1] -0.8% | [2] -9.55% | [3] -3.4% | [4] 5.95% | [5] -13.5% | [6] 1.4%

O=C(COc1ccccc1)Nc1ccc(C(=O)O)cc1
inactive: [1] -2.95% | [2] -3.6% | [3] -3.35% | [4] 1.85% | [5] 22.1% | [6] 25.3%

CC1(C)O[C@@H]2C[C@H]3[C@@H]4C[C@H](F)C5=CC(=O)C=C[C@]5(C)[C@@]4(F)[C@@H](O)C[C@]3(C)[C@]2(C(=O)CO)O1
inactive: [1] -1.8% | [2] -25.6% | [3] 0.25% | [4] -4.75% | [5] -57.8% | [6] -8.35%

Cn1cc(Cc2ccc(-c3ccccc3)cc2)c(=O)c(Cc2ccc(-c3ccccc3)cc2)c1
inactive: [1] 30.6% | [2] 6.75% | [3] -2.9% | [4] 12.5% | [5] 3.9% | [6] 27.8%

C(=Nc1ccc2ccccc2c1)c1cccs1
inactive: [1] 1.6% | [2] -3.2% | [3] 12.6% | [4] -12.1% | [5] 5.1% | [6] -0.6%

C[N+]1(C)C2CC(=O)CC1C1CC12 (stereo not given)
inactive: [1] -10.2% | [2] 7.4% | [3] 4.55% | [4] -2.15% | [5] 12.1% | [6] -16%

CC(C)N(CC(c1ccccc1)C(C)(O)c1ccccc1)C(C)C (stereo not given)
inactive: [1] -10.1% | [2] 15.7% | [3] -7.55% | [4] 4.2% | [5] 26.7% | [6] -21.1%

COC(=O)CC(NC(=O)CNC(=O)OCc1ccccc1)C(=O)NCC(=O)Oc1ccc([N+](=O)[O-])cc1 (stereo not given)
inactive: [1] 21% | [2] 2% | [3] 18.8% | [4] 15.1% | [5] -0.65% | [6] 12%

O=C1c2cc([N+](=O)[O-])sc2C(=O)c2c([N+](=O)[O-])csc21
active: [1] 91% | [2] 93% | [3] 92.5% | [4] 91.4% | [5] 92.1% | [6] 91.3%

COc1cc(C2c3cc4c(cc3OC(NNC(N)=O)C2C)OCO4)cc(OC)c1OC (stereo not given)
inactive: [1] -4.1% | [2] 6.4% | [3] 6.7% | [4] -19.6% | [5] 11.5% | [6] 10.4%

CCCN(C(=O)c1ccccc1)C(C#N)c1ccc(C(C#N)N(CCC)C(=O)c2ccccc2)cc1 (stereo not given)
inactive: [1] 7% | [2] 1.2% | [3] -24.4% | [4] -10.9% | [5] -11.8% | [6] -32.5%

C/C(=N\NC(=S)N1CCC(c2ccccc2)CC1)c1ccccn1
inactive: [1] -24.3% | [2] 3.95% | [3] 0.25% | [4] -22.4% | [5] 4.65% | [6] 13.8%

CCCCCCCCCCCCOc1ccc(Sc2ccc(OCCCCCCCCCCCC)cc2C)c(C)c1
inactive: [1] -16.2% | [2] -8.05% | [3] -0.95% | [4] -26.2% | [5] 6.35% | [6] -11.2%

O=C(ON=C1c2ccccc2C(Br)C(Br)c2ccccc21)c1cc([N+](=O)[O-])cc([N+](=O)[O-])c1 (stereo not given)
inactive: [1] 15.8% | [2] 8.85% | [3] 28.8% | [4] -0.6% | [5] 21.1% | [6] 27.5%

CN1CCC(CN)(c2ccccc2)CC1
inactive: [1] 14.1% | [2] 14.9% | [3] 0.35% | [4] -6.5% | [5] 9.7% | [6] 11.3%

O=[N+]([O-])c1ccccc1C1SCc2nc3ccccc3n21 (stereo not given)
inactive: [1] 25.2% | [2] 10.2% | [3] 31.8% | [4] 30.5% | [5] 44.5% | [6] 12.3%

CC(=O)OCC1OC(N2C(c3ccccc3)=CC(c3ccco3)C(C#N)=C2S)C(OC(C)=O)C(OC(C)=O)C1OC(C)=O (stereo not given)
inactive: [1] 0.95% | [2] -11.2% | [3] 13.8% | [4] 12.7% | [5] 2.05% | [6] 27.2%

Cc1cccc2c(CC(N)C(=O)O)c[nH]c12 (stereo not given)
inactive: [1] 3.25% | [2] -19.9% | [3] -18.9% | [4] -23.4% | [5] -16.6% | [6] -3.35%

O=C(OC1CCC(c2ccccc2)C1)c1cc([N+](=O)[O-])cc([N+](=O)[O-])c1 (stereo not given)
inactive: [1] 35% | [2] 25.9% | [3] 29.4% | [4] -4.3% | [5] 44.3% | [6] 58.1%

Cc1[nH]nc2c(=O)n(N)nnc12
inactive: [1] 18.4% | [2] 7.3% | [3] 0.35% | [4] -16.9% | [5] -15.8% | [6] 26.4%
